From PubChem BioAssay AID1159580 (chemical genetic matrix, 2015)
Screen size: about 5,500 compounds; about 2,000 (36%) were called active. Another 18% or so got no clear call; they are omitted. Rule as the data show it: active = normalized growth mostly below about 0.91 (no sharp cut-off); inconclusive = no clear call, values can overlap the other calls; inactive = mostly above about 0.92. The list shows a part of the results.

Experiment: chemical genetic growth profiling, strain panel (AID 1159580);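 also: tested at 20 µM; growth read once vehicle control cultures reached saturation at 30 °C; 1 = growth at the plate median or of vehicle wells; lower values mean less growth of the strain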
Details: S. cerevisiae deletion strains, growth OD

Measured: normalized growth

CN(C)CC/C=C1\c2ccccc2COc2ccccc21
inactive: locus YAL013W, strain DEP1, active compounds read low 0.998 | locus YAL040C, strain CLN3, active compounds read low 0.997 | locus YCL061C, strain MRC1 (second series), active compounds read low 0.992 | locus YDR150W, strain NUM1, active compounds read low 1.01 | locus YDR363W, strain ESC2, active compounds read low 0.944 | locus YER002W, strain NOP16, active compounds read low 1.01 | locus YGR078C, strain PAC10, active compounds read low 1.01 | locus YJR075W, strain HOC1, active compounds read low 0.952 | locus YMR263W, strain SAP30, active compounds read low 0.991 | locus YNL128W, strain TEP1, active compounds read low 1.01 | locus YNL153C, strain GIM3, active compounds read low 1.03 | locus YNL175C, strain NOP13, active compounds read low 1.02 | locus YNL197C, strain WHI3, active compounds read low 1 | locus YNL224C, strain SQS1, active compounds read low 1.03 | locus YOR083W, strain WHI5 (second series), active compounds read low 0.997
